Measurements reported in PubChem BioAssay (Tox21).
Records with an inconclusive call do not appear. A number with no mark means an inactive call. The source made the active and inactive calls. Calls come from the whole dose curve; as a rule, active = well fitted cell-killing curve with a large enough effect in the repeat runs; inconclusive = weak or mixed curves, or effect the other way; inactive = flat fitted curve, though single readings scatter.

Assay: Human pregnane X receptor (PXR) small molecule agonists, qHTS cell viability counter screen (AID 1346977); note: nearly all actives have a fitted effect of over 50% in size
Details: PXR-Luc HepG2 viability, CellTiter-Fluor, 24 h; series mostly up to 92.4 µM; activity change, negative = cytotoxicity: at the top concentration
Text: U.S. Tox21 Program National Center for Advancing Translational Sciences [NCATS] NIH Chemical Genomics Center [NCGC] U.S. Environmental Protection Agency [EPA] National Institutes of Environmental Health Sciences [NIEHS] National Toxicology Program [NTP] U.S. Food and Drug Administration [FDA] Tox21 Assay Overview: The human pregnane X receptor (hPXR) regulates the expression of several drug metabolizing enzymes and induction of these proteins is a major mechanism for developing drug resistance in cancer. One such key enzyme catalyzing the drug metabolism is cytochrome P450 3A4 (CYP3A4). Changes in CYP3A4 expression affect drug metabolism, thereby reducing the therapeutic efficacy and altering toxicological response to a drug and which finally causes adverse drug interaction. To screen Tox21 libraries for compounds that activate hPXR-mediated CYP3A4 gene expression, PXR-Luc HepG2 cells were used. Also cytotoxicity of the compounds was tested in parallel by measuring the cell viability using CellTiter-Fluor assay system in the same wells.
Tox21 Assay Protocol Summary: PXR-Luc HepG2 cells were dispensed at 2,000 per well in 5uL of assay medium containing 5% charcoal-stripped FBS into white solid bottom 1536-well plates (Corning Life Sciences, Corning, NY) using a Multidrop Combi (Thermo Scientific, Waltham, MA) dispenser. The assay plates were incubated at 37 C and 5% CO2 for 5hr, and then 23nL of compounds dissolved in DMSO and positive control were transferred using a Pintool station (Wako, San Diego, CA). The assay plates were incubated at 37C and 5% CO2 for 24hr. For cytotoxicity read, after 23hr incubation at 37C, 1uL CellTiter-Fluor reagent (Promega Corporation, Madison, WI) was added to each well of the assay plates using Flying Reagent Dispenser (FRD, Aurora Discovery, San Diego, CA). After 1hr incubation at 37C and 5% CO2, the fluorescence signal was quantified using a ViewLux plate reader (PerkinElmer, Shelton, CT).
% is set by controls: 0 for no effect and ±100 for the full control effect; potency is the fitted concentration of half-maximal effect.

In the case of `C[C@H]1NCc2cc(-c3ccc4c(=O)c(C(=O)O)cn(C5CC5)c4c3OC(F)F)ccc21`, the activity change, negative = cytotoxicity is reported as 2.7% [at 19 µM].

Point of comparison: `CC(C)(C)NSc1nc2ccccc2s1`, “activity change, negative = cytotoxicity” value 11.2%. Against it:
- CC1(C)CCC[C@]2(C)[C@H]3CCO[C@]3(C)CC[C@@H]12 — lower, 0.492%
- OC/C=C/CO — lower, 0.989%
- CN(C)Cc1ccccc1O — higher, 24.1%
- Cc1c(C)c2c(c(C)c1O)CC[C@@](C)(CCC[C@H](C)CCC[C@H](C)CCCC(C)C)O2 — lower, 2.96%
- OC[C@H]1O[C@H](O[C@H]2O[C@H](CO)[C@@H](O)[C@H](O)[C@H]2O)[C@H](O)[C@@H](O)[C@@H]1O — lower, 0.545%
- CCCCCCCC — lower, -0.181%
- CN(C)Cc1cc(C(C)(C)C)c(O)c(C(C)(C)C)c1 — higher, 11.4%
- OC1CCCc2ccccc21 (stereo not given) — lower, 3.94%
- NC(=S)NC(N)=S — lower, -5.6%
- CCCCCCCCCCCCOC(=O)c1ccc(O)cc1 — lower, -21.4%
- Sc1nc2ccccc2s1 — higher, 12.6%
- CCC(C)(CCC(C)C)C(=O)[O][Sn]([CH3])([CH3])[O]C(=O)C(C)(CC)CCC(C)C (stereo not given) — lower, -0.509%
- Nc1ccc(Oc2ccc(Cl)cc2)cc1 — lower, -0.659%
- CCC(=O)C(=O)CC — lower, 2.14%
- CCn1c2ccccc2c2cc([N+](=O)[O-])ccc21 — lower, -5.35%
- O=[N+]([O-])c1ccc(F)c(Cl)c1 — lower, -0.485%
- CC(C)CCCCCOC(=O)CCS — higher, 12.7%
- O=[N+]([O-])c1cccc(C(F)(F)F)c1 — lower, 3.18%
- CCCC(=O)OC(C)(C)Cc1ccccc1 — lower, 6.04%

Point of comparison: `CN(C)C(=O)COC(=O)Cc1ccc(OC(=O)c2ccc(N=C(N)N)cc2)cc1`, “activity change, negative = cytotoxicity” value 11% [at 42.5 µM]. Against it:
- CC(C)(c1cc(Br)c(OCC(Br)CBr)c(Br)c1)c1cc(Br)c(OCC(Br)CBr)c(Br)c1 (stereo not given) — lower, 4.77% [at 42.5 µM]
- Cc1c(N)cccc1C(F)(F)F — lower, 0.0187% [at 42.5 µM]
- CC[N+](CC)(CC)CCOc1ccc(/C=C/c2ccccc2)cc1 — lower, -15.6% [at 42.5 µM]
- CC(C)(C)c1ccc(C(O)CCCN2CCC(C(O)(c3ccccc3)c3ccccc3)CC2)cc1 (stereo not given) — lower, -0.513% [at 42.5 µM]
- CC(N=C(NC#N)Nc1ccncc1)C(C)(C)C (stereo not given) — lower, 6.97% [at 42.5 µM]
- CCCCCCCC/C=C\CCCCCCCCN — lower, 0.292% [at 42.5 µM]
- CCC(CC)(CC(=O)Nc1cccc(/C=C/c2nc(C3CCC3)cs2)c1)C(=O)O — lower, -5.84% [at 42.5 µM]
- CCOC(=O)Cn1cccc1-c1nc(-c2ccc(OC)cc2)c(-c2ccc(OC)cc2)s1 — lower, -9.42% [at 42.5 µM]
- O=C(O)c1cc(=O)c2ccccc2o1 — lower, 7.29% [at 42.5 µM]

With `C=Cc1cccc(C)c1` the Potency was “inactive”.
With `Nc1ccc(NCCO)c([N+](=O)[O-])c1` the Potency was 48.6 µM (active).
For `C/C=C/C=C/COC(=O)C(C)C`, the Potency was 68.6 µM (active).
In the case of `O=C(c1ccc(O)c(O)c1)c1ccc(O)cc1O`, the Potency is reported as 50.1 µM (active).
With `CN1CCN(Cc2cc(-c3ccc4[nH]c(=O)oc4c3)co2)[C@@H](c2ccc(F)cc2)C1` the Potency was 46.7 µM (active).
For `Oc1c(I)cc(Cl)c2cccnc12`, the Potency was “inactive”.
With `O=C(Nc1ccc2c(O)c(N=Nc3ccc(N=Nc4ccc(S(=O)(=O)O)cc4)cc3)c(S(=O)(=O)O)cc2c1)c1ccccc1` the Potency was 8.63 µM (active).
In the case of `O=[N+]([O-])c1ccc(O)cc1C(F)(F)F`, the Potency is reported as 48.6 µM (active).

`NC[C@H]1O[C@H](O[C@H]2[C@H](O[C@@H]3O[C@H](CO)[C@@H](O)[C@H]3O)C(O)[C@H](N)C[C@@H]2N)[C@H](N)[C@@H](O)[C@@H]1O` (stereo not given in full) showed an activity change, negative = cytotoxicity of 22.9% [at 8.39 µM].
